Data: ChEMBL document CHEMBL4513216, “Probing the Open Global Health Chemical Diversity Library for Multistage-Active Starting Points for Next-Generation Antimalarials” (ACS Infect Dis, 2020)
Screen size: about 68,000 compounds; about 2,700 (4%) showed an effect of 50% or more. Shown is part of a subset that was picked to be rich in strong results.

Tested on: Plasmodium berghei
Assay: Screen against P. berghei liver stage (PbLuc), transformed with Luciferase, at 2uM
Assay type: functional, HepG2
Details: tested at 2 uM

Row | SMILES | INHIBITION
1 | Cc1cscc1-c1nc(C2CCOC2)no1 (stereo unspecified) | 10.22%
2 | CC(=O)N1CCCn2nc(CNS(=O)(=O)N3CCC(C)CC3)cc2C1 | 47.62%
3 | CO[C@@H]1CC[C@@H](NC(=O)c2ccc(OCCN3CCCC3)cc2)[C@H]1O | -1.51%
4 | CC1CN(C)CCN1C(=O)c1ccn(-c2ccccc2)n1 (stereo unspecified) | 23.42%
5 | Cc1cccc(-c2ncc(CNC(C)Cc3ccncc3)cn2)c1 (stereo unspecified) | 24.23%
6 | COc1ccsc1C(=O)NC1CCN(c2cccc(F)c2)CC1 | -11.07%
7 | CC(C)Oc1ncnc2c1CCN(Cc1ccc(F)cc1)CC2 | 1.08%
8 | CN(Cc1cccc(F)c1)C(=O)CN1CCCC1CCc1ccccc1 (stereo unspecified) | 80.56%
9 | CN(Cc1cscn1)C1CCN(C(=O)OC(C)(C)C)CC1 | -33.82%
10 | Cc1cnccc1CN(C)Cc1c[nH]nc1-c1ccc(F)cc1F | 51.39%
11 | CCOCC1CN(Cc2ccncc2)Cc2nn(C)cc21 (stereo unspecified) | 7.26%
12 | NC(=O)c1ccc(CN2CCCC(N3CCCCCC3)C2)cc1 (stereo unspecified) | 9.8%
13 | Cc1nnc(NCc2cccnc2N(C)C)c(C#N)c1C | 53.03%
14 | Cn1ncc2c1CCCC2NCc1ccc(Br)s1 (stereo unspecified) | 54.86%
15 | CCn1cc(S(=O)(=O)NCC(OC)c2cccc(Cl)c2)cn1 (stereo unspecified) | 31.78%
16 | Cc1nc(C)n(C2CCCN(C(=O)c3ccc4c(c3)COC4)C2)n1 (stereo unspecified) | 2.08%
17 | Cc1ccc(CN2CC[C@H]3CO[C@H](CN(C)Cc4ccco4)[C@H]3C2)s1 | 59.03%
18 | CC(NC(=O)NCCCNS(C)(=O)=O)c1ccncc1 (stereo unspecified) | 9.9%
19 | CCc1nc(CC(=O)N2CCCCC2Cn2cccn2)cs1 (stereo unspecified) | 21.12%
20 | Cc1ccc(OCC2CCCN(c3nc(CO)cs3)C2)cc1 (stereo unspecified) | -43.42%
21 | CCc1ncc(CN2CCN(c3cc(NC4CC4)nc(N)n3)CC2)cn1 | -18.65%
22 | CC(C)S(=O)(=O)NCC1CCCN(C(=O)c2ccc3c(c2)OCCO3)C1 (stereo unspecified) | 21.39%
23 | CC(C)CC(NC(=O)Nc1ccc(F)c(Cl)c1)C(=O)O (stereo unspecified) | 56.54%
24 | Cc1ccnc(NC(=O)c2ccc(Cl)o2)c1 | 5.48%

Row | SMILES | INHIBITION
25 | O=C(CCc1ccco1)NS(=O)(=O)Cc1ccon1 | 50.59%
26 | COc1cccc(-c2noc(C3CCN(Cc4cccs4)C3)n2)c1 (stereo unspecified) | 11.1%
27 | CCOc1ccccc1C(CC(=O)Nc1ncc(C)s1)NC(C)=O (stereo unspecified) | -32.89%
28 | CCN1CCN(C)C2(CCN(C(=O)CC(F)(F)F)CC2)C1=O | -2.81%
29 | CN1CCC2(CC1)CN(C)C(=O)C[C@@H]2C(F)(F)F | 6.22%
30 | COc1ccc(C2CCN(Cc3cscn3)CC2)cc1 | 56.84%
31 | CC(C)(CNC(=O)Nc1ccc(S(=O)(=O)C(F)F)cc1)N1CCOCC1 | 53.63%
32 | Cc1cc(CN2C[C@@H]3COC[C@]3(COCc3csc(C)n3)C2)no1 | 1.74%
33 | CC(C)(C)c1nccc(C2(c3ccccc3Cl)CCNCC2)n1 | 2.06%
34 | Cc1ccc(CN2CCc3ncnc(-c4ccncc4)c3CC2)o1 | 76.36%
35 | CN(CCc1nccs1)C(=O)CC1(O)CCCCC1 | 25.78%
36 | Cc1cccnc1CNC(=O)CC1C(=O)NCCN1CC(C)(C)C (stereo unspecified) | -26.52%
37 | CN1CCN(C(=O)C2CCN(c3cccnn3)C2)CC1 (stereo unspecified) | 33.64%
38 | CN(CC(=O)N1CCC(N(C)c2ccccc2)CC1)c1cnccn1 | -35.47%
39 | COc1c(CNCC(O)c2ccccc2F)c(C(C)C)nn1C (stereo unspecified) | -72.31%
40 | Cc1cc(C(C)NC(=O)c2cnc3onc(C)c3c2)c(C)o1 (stereo unspecified) | 4.49%
41 | Cc1cc2c(N3CCCC(OCc4cccnc4)C3)ncnc2s1 (stereo unspecified) | 3.62%
42 | CC1CCN(S(=O)(=O)N2Cc3ccccc3C[C@H]2C(N)=O)CC1 | 21.37%
43 | Cc1cc(CN2CCC3(CC2)CC(C(=O)O)N(C(=O)C2CC2)C3)oc1C (stereo unspecified) | 9.11%
44 | CS(=O)(=O)NCCNc1ncnc2cccc(F)c12 | 17.73%
45 | Oc1cc(-c2nccs2)nc(C2CCN(Cc3cccs3)CC2)n1 | -14.73%
46 | O=S(=O)(c1c(Cl)nc2sccn12)N1CCC2(CCNCC2)C1 | 27.17%
47 | O=C(CCn1cccn1)N1C[C@H]2CC[C@@H](C1)N(Cc1ccccn1)C2=O | -19.54%
48 | NC(=O)C(CNC(=O)Cc1ccc(F)cc1)Cc1ccc(F)cc1 (stereo unspecified) | -39.58%

Row | SMILES | INHIBITION
49 | CN(Cc1ccno1)C(=O)c1cccc(CC2CCNCC2)c1 | 38.67%
50 | CC1Oc2c(cccc2C(=O)N2CCN(CC(C)(C)O)CC2)NC1=O (stereo unspecified) | -34.12%
51 | Cc1cc(C(=O)NCCc2cn3nc(C)sc3n2)c(C)o1 | 55.66%
52 | Cc1ccc(CN2CCc3nnc(CN4CCCC4=O)n3CC2)o1 | 47.97%
53 | CN(Cc1nc(COc2ccccc2)no1)CC1Cc2ccccc2O1 (stereo unspecified) | 8.03%
54 | Cc1cccc(N2CCC3(CCN(C(=O)c4cccnc4)CC3)C2)n1 | 7.29%
55 | CCN(CC)S(=O)(=O)N(CC)Cc1ccc2c(c1)OCCO2 | -3.05%
56 | O=C1COc2ccc(C(=O)NS(=O)(=O)c3ccccc3F)cc2N1 | 8.37%
57 | Oc1cc(-c2ccccn2)nc(C2CCN(Cc3ccncc3)CC2)n1 | -1.49%
58 | CN1CCCC1CCNC(=O)c1ccccc1-n1cc(CN)cn1 (stereo unspecified) | -10.49%
59 | Cc1ccc(-c2cc(CS(=O)(=O)NC3CCCNC3=O)on2)cc1 (stereo unspecified) | 42.79%
60 | Fc1ccc(CN2CCCC(c3nccnc3-n3ccnc3)C2)cc1 (stereo unspecified) | 50.74%
61 | CC(C)C(NC(=O)Cn1ccc(=O)n(C)c1=O)c1ccc(F)cc1 (stereo unspecified) | -56.99%
62 | CSCCc1n[nH]c2c1CN(S(=O)(=O)c1c(C)nn(C)c1C)CC2 | 59.8%
63 | Cc1nn(C)c(C)c1C(=O)NN1CCOCC1 | 27.88%
64 | Cn1c2ccccc2c2ncn(CCN3CCOCC3)c(=O)c21 | 61.75%
65 | Cc1nc(CN(C)C2CCN(Cc3ccc4ccccc4n3)C2)no1 (stereo unspecified) | 55.7%
66 | Cc1cc(C(=O)N2CCN(c3nc4c(C(C)C)cccc4s3)CC2)no1 | 23.65%
67 | O=C(Cc1ccccc1F)N1C[C@@H]2COC[C@]2(COc2cccnc2)C1 | -2.44%
68 | O=C(c1ccno1)N1CCO[C@@H]2CC(COCc3ccccn3)C[C@H]21 (stereo partly specified) | 43.24%
69 | CCOc1cccc2c1OCC(C(=O)NS(=O)(=O)c1ccc(Br)s1)=C2 | -20.93%
70 | O=C(Cc1cccnc1)NCCSc1ccccc1F | -10.89%
71 | CCOc1cc(CN(C)Cc2ccccc2)ccc1OC(F)F | -5.59%
